# Measurements published in PubChem BioAssay (NCI).
# Compounds without any hit were thinned out: in the full panel of roughly 79,000, 15% have a hit. Unmarked numbers belong to inactive results. Active and inactive are the calls of the source. Cut-off read from the data, not from the text of the source: active = growth inhibition above about 70%; inactive = the rest.
# What was measured:
# [1] = NCI Yeast Anticancer Drug Screen. Data for the rad50 strain (AID 155);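 note: 0% = growth of vehicle-only cultures of the same strain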; conditions: S. cerevisiae rad50 strain growth inhibition, active compounds read high
# Outline: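 Genetically altered yeast (DNA repair pathway); compound treatment; growth inhibition vs vehicle ctrl.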
# [2] = NCI Yeast Anticancer Drug Screen. Data for the mec2-1 strain (AID 157); conditions: S. cerevisiae mec2-1 strain, active compounds read high
# Outline: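 Strain: mec2-1 (DNA repair/cell cycle alteration). Compound exposure, then growth measured; inhibition expressed relative to vehicle.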
# [3] = NCI Yeast Anticancer Drug Screen. Data for the sgs1 mgt1 strain (AID 161);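 note: 0% = growth of cultures given vehicle only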; conditions: S. cerevisiae sgs1 mgt1 strain, active compounds read high
# Outline: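 Genetically altered yeast, compound exposure, growth inhibition relative to vehicle.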
# [4] = NCI Yeast Anticancer Drug Screen. Data for the cln2 rad14 strain (AID 165);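 note: 0% = growth equal to vehicle treated cultures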; conditions: S. cerevisiae cln2 rad14 strain, active compounds read high
# Outline: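 Compounds are applied to the cln2 rad14 yeast strain, and growth is then compared with that of vehicle-treated cultures to give inhibition.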
# [5] = NCI Yeast Anticancer Drug Screen. Data for the bub3 strain (AID 167); conditions: S. cerevisiae bub3 mutant strain, active compounds read high
# Outline: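 Yeast carrying a defined mutation is treated with each compound, and growth is compared with that of vehicle-exposed cells to give inhibition.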
# [6] = NCI Yeast Anticancer Drug Screen. Data for the mlh1 rad18 strain (AID 175); conditions: S. cerevisiae mlh1 rad18 strain growth inhibition, active compounds read high
# Outline: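 Read-out is yeast growth inhibition, calculated against vehicle-only controls. The compound was applied to a strain engineered with DNA damage repair alterations.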
# [7] = at 5.0 µM (retest, dose inferred, filed as 0.5)
# [8] = at 50.0 µM (retest, dose inferred, filed as 5.0)
Compound,"growth inhibition [1, 7]","growth inhibition [1, 8]",growth inhibition ([1]; at 50.0 µM),"growth inhibition [2, 7]","growth inhibition [2, 8]",growth inhibition ([2]; at 50.0 µM),"growth inhibition [3, 7]","growth inhibition [3, 8]",growth inhibition ([3]; at 50.0 µM),"growth inhibition [4, 7]","growth inhibition [4, 8]",growth inhibition ([4]; at 50.0 µM),"growth inhibition [5, 7]","growth inhibition [5, 8]",growth inhibition ([5]; at 50.0 µM),"growth inhibition [6, 7]","growth inhibition [6, 8]",growth inhibition ([6]; at 50.0 µM)
S=C(N/N=C(/c1ccccc1)c1ccccn1)Nc1ccccc1,2%,90% (active),84.3% (active),14%,95% (active),73.5% (active),20%,95% (active),85.3% (active),-9%,94% (active),60.4%,2%,93% (active),76.2% (active),13%,94% (active),90% (active)
O=C1c2c(Br)c(Br)c(Br)c(Br)c2C(=O)N1c1nccs1,-1%,51%,75.4% (active),-4%,72% (active),70.8% (active),-10%,54%,75% (active),-20%,25%,45.5%,11%,70% (active),69.4%,21%,72% (active),72.3% (active)
O=C(OCCC1CCCCC1)c1cc([N+](=O)[O-])cc([N+](=O)[O-])c1,4%,79% (active),83.1% (active),13%,76% (active),75% (active),10%,70% (active),90.3% (active),6%,71% (active),80.5% (active),5%,82% (active),88.5% (active),12%,86% (active),89.8% (active)
O=C(OCc1ccccc1)N(CCCCN(CCCNCc1ccccc1)C(=O)OCc1ccccc1)CCCNCc1ccccc1,11%,99% (active),90.3% (active),22%,100% (active),93.2% (active),10%,100% (active),91.7% (active),3%,99% (active),90% (active),29%,99% (active),91.8% (active),28%,99% (active),91.2% (active)
O=[N+]([O-])c1ccc(NS(=O)(=O)c2ccc(Cl)c(Cl)c2Cl)c([N+](=O)[O-])c1,22%,18%,78.2% (active),24%,21%,42.1%,31%,38%,81% (active),16%,25%,45.1%,11%,10%,7.15%,22%,20%,75.2% (active)
CC(=O)[C@H]1CC[C@H]2[C@@H]3CC[C@H]4C[C@@H](N5CCOCC5)CC[C@]4(C)[C@H]3CC[C@]12C,54%,63%,73.3% (active),61%,76% (active),36.5%,70% (active),87% (active),83.5% (active),52%,30%,87.5% (active),49%,81% (active),59.5%,76% (active),69%,74.8% (active)
CCOC(=O)c1sc2c(c1O)c(=O)n(-c1ccccc1)c(=S)n2-c1ccccc1,84% (active),98% (active),95.7% (active),90% (active),98% (active),95.8% (active),83% (active),98% (active),95.5% (active),86% (active),98% (active),85.3% (active),47%,97% (active),95.2% (active),92% (active),98% (active),95% (active)
COc1cccc(/C=C(\NC(=O)c2ccccc2)c2nc3ccccc3s2)c1,64%,96% (active),98.3% (active),18%,96% (active),98.2% (active),53%,97% (active),98.8% (active),13%,97% (active),97.7% (active),29%,97% (active),97.4% (active),25%,96% (active),98.3% (active)
Cc1nc(Nc2ccc(Cl)cc2)sc1C(=O)NNC(=O)C(=O)NN,3%,3%,80.5% (active),-19%,-8%,59.5%,-13%,9%,61.8%,-31%,-10%,64.5%,-26%,-5%,41.1%,-45%,-32%,69.5%
Cc1cc(Sc2ccccc2)c2c(C)ccc(C(C)C)cc1-2,0%,-7%,-13.8%,-8%,-12%,61.4%,1%,6%,-0.65%,-16%,-9%,78.2% (active),-5%,-10%,21.4%,-2%,-3%,58%
